Screening results: PubChem, National Center for Advancing Translational Sciences (NCATS)
Most compounds without a hit are left out; they make up all but 3.1% or so of the library.
A549 viability – A549 cytotoxicity, counter-screen for Nrf2 inhibitors | A549 ARE-Fluc cells, CellTiter-Fluor viability, 18-24 h | hit rate 0.16% among 390,000 | Potency, µM (titrated, usually from 46 µM), inactives show at the top dose activity change, negative = cytotoxicity, actives largely listed as inhibitors; note: % is set by controls: 0 for no effect and ±100 for the full control effect
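A549 ARE-Fluc cells in 5% FBS OPTI-MEM, 5000 cells/well, rested 2 h then exposed to compounds in concentration-response for 18-24 h at 37 °C. Viability by CellTiter-Fluor fluorescence (Ex 405/Em 525) after 30 min; luciferase luminescence (BugLite, 15 min, RT) read afterwards.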
Nrf2 block – Nrf2 pathway inhibition; A549 ARE-Fluc reporter, luciferase luminescence, 18-24 h; Potency, µM (titrated, usually from 46 µM), for inactives: top-dose activity change, negative = inhibition, actives largely listed as inhibitors; hit rate 2.1% among 360,000; note: % is set by controls: 0 for no effect and ±100 for the full control effect; nearly all actives have a fitted effect of over 60% in size
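Cells were seeded and rested 2 h, then exposed to compounds for 18-24 h. CellTiter-Fluor was read first as a viability measure. BugLite was added 15 min before the final luminescent read of ARE-luciferase activity in A549 cells.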
Mito fusion yeast – blocks mitochondrial division or promotes mitochondrial fusion; AID 485298; Potency, µM (series often up to 46.1 µM), inactives show at the highest dose growth rescue (activation), hits mostly activators; hit rate 0.23% among 320,000; S. cerevisiae fusion-defective mutant growth rescue, CellTiterGlo 48 h; note: % of control where 0% means no effect; nearly all actives have a fitted effect of over 45% in size
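Read-out: ATP-based luminescence (CellTiterGlo, 10 min ambient) reporting growth of fusion-defective ts yeast after 48 hours at 37C on glycerol/ethanol YPEG medium in the presence of compound.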
IDH1 R132H inh – blocks human mutant IDH1 R132H enzyme | O75874 | IDH1-R132H enzyme, NADPH consumption, diaphorase/resazurin fluorescence | hit rate 0.093% among 390,000 | Potency, µM (titrated, usually from 76.6 µM), without a hit: at the highest dose activity change, negative = inhibition, most hits filed as inhibitors; note: % is set by controls: 0 for no effect and ±100 for the full control effect; nearly all actives have a fitted effect of over 65% in size
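IDH1-R132H (0.5 ug/mL) preincubated 30 min with compound, then NADPH (0.016 mM) and alpha-KG (2 mM) added; 80 min at RT, pH 7.5. Remaining NADPH coupled via diaphorase/resazurin to fluorescence (540/590 nm); concentration-response curves normalized to no-enzyme control.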
TrxR1 inh – rat TrxR1 inhibition | O89049 | Potency, µM (doses to about 114 µM), inactives show at the top dose activity change, negative = inhibition, actives largely listed as inhibitors | AID 588453 | hit rate 1% among 390,000 | recombinant rTrxR1, NADPH fluorescence consumption, selenite substrate; note: % is set by controls: 0 for no effect and ±100 for the full control effect; nearly all actives have a fitted effect of over 65% in size
Target sequence (O89049 whole entry, looked up): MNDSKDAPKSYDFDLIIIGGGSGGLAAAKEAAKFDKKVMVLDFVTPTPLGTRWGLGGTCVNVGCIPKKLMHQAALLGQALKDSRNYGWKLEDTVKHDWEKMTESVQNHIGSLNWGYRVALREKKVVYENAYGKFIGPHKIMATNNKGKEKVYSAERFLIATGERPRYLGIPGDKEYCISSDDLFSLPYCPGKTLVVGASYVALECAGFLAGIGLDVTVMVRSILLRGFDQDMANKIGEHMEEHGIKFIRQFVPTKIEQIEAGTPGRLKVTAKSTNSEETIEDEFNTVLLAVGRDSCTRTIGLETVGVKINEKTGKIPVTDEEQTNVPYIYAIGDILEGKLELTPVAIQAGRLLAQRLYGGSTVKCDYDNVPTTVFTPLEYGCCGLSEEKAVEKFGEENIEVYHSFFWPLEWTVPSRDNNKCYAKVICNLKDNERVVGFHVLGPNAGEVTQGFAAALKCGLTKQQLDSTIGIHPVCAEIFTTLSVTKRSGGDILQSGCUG
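Rat TrxR1 (90 nM in the dispensed reagent) was pre-reduced with 400 uM NADPH for 5 min at room temperature, then incubated with compound for 15 min. After 400 uM selenite was added, NADPH fluorescence (Ex 340/Em 450 nm) was followed for 8 min.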
TrxR1 substrate – is turned over as a substrate by rat TrxR1. purified TrxR1 substrate turnover, NADPH consumption readout. Potency, µM (top dose mostly 114 µM), for the others: at the top dose activity change, negative = substrate turnover. hit rate 0.01% among 390,000; note: % is set by controls: 0 for no effect and ±100 for the full control effect; nearly all actives have a fitted effect of over 50% in size
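Rat TrxR1, dispensed at 90 nM, was prereduced with 400 uM NADPH (final) for 5 min at ~22 deg C, then incubated with compound 15 min before 400 uM selenite. A first-read NADPH fluorescence drop versus no-compound background flagged substrates.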
Numbers without * were called inactive; i = inactive; u = inconclusive; x = not tested or not shown; [ ] = remark or other dose. Calls come from the whole dose curve; as a rule, active = well fitted curve in the direction sought with a large enough effect; inconclusive = small, poorly fitted or top-dose-only effect, or another doubt; inactive = no such curve, though single readings can be large; an effect the other way counts as inactive or inconclusive. Potency is the fitted concentration of half-maximal effect.

SMILES	A549 viability	Nrf2 block	Mito fusion yeast	IDH1 R132H inh	TrxR1 inh	TrxR1 substrate
CC1Sc2ccc(S(=O)(=O)CCC(=O)N3CCN(c4ccccc4)CC3)cc2NC1=O (stereo unspecified)	-2.6%	8.2%	2.6%	-1.9%	24.3%	8.2%
COc1ccc(OC)c(S(=O)(=O)Nc2cc3c(cc2C)n(C)c(=O)c(=O)n3C)c1	1.4%	7.0%	x	-3.2%	4.3%[57.1 µM]	3.2%[57.1 µM]
COC(=O)c1c(N2C(=O)CC(Sc3ccccc3C(=O)O)C2=O)sc2c1CCCC2 (stereo unspecified)	1.2%	-0.5%	2.6%	-4.5%	79.4µM*	3.3%
C[N+]1(CC(=O)c2ccc(Br)cc2)CCOCC1	x	x	x	x	22.7%	6.0%
COc1ccccc1NC(=O)C12CC3CC(C1)CC(c1ccc(C)cc1)(C3)C2	-8.9%	u	-0.6%	6.8%	25.1%[57.1 µM]	7.0%[57.1 µM]
CN(C)S(=O)(=O)c1cccc(NC(=O)CSc2nc3ccccc3n2-c2ccccc2)c1	u	18.4µM*	18.4%	1.5%	3.3%	-7.3%
Cc1c(C(=O)Oc2cc(N)n(S(C)(=O)=O)n2)cccc1[N+](=O)[O-]	-4.1%	-28.3%	5.3%	-1.7%	25.1µM*	5.3%
CCN1CCN(Cc2nc3cc(NC(=O)c4ccccc4[N+](=O)[O-])ccc3n2CC)CC1	-13.6%	-10.2%	x	2.2%	32.1%	-0.5%
COc1ccccc1/C=C1\SC(=S)N(CCC(=O)NCCCN2CCOCC2)C1=O	23.1µM*	u	-8.5%	10.2%	25.0%[11.4 µM]	-17.9%[11.4 µM]
NC(=O)C(c1ccc(Cl)cc1)c1ccc(Sc2ccc(Cl)cc2)nn1 (stereo unspecified)	-11.7%	16.4µM*	1.1%	7.3%	-6.9%	-6.9%
Cc1cccc(OC2=NS(=O)(=O)c3ccccc32)c1	7.9%[65.3 µM]	-6.5%[65.3 µM]	x	x	x	x
COc1ccc(-n2cc(-c3ccccc3)[n+]3c2CCCCC3)cc1	-14.3%	8.2µM*	8.3%	3.2%	4.8%[57.1 µM]	-1.3%[57.1 µM]
Cc1cc(=O)oc2c(CN3CCOCC3)c(O)ccc12	-0.1%	0.9%	x	-6.9%	56.2µM*	i
O=[N+]([O-])c1ccc(-c2ccn[nH]2)o1	-20.8%	-10.1%	u	8.2%	3.55µM*	2.3%[57.1 µM]
Cc1ccc(-n2ncc3c(NCc4cccnc4)ncnc32)c(C)c1	-13.2%	9.2µM*	6.0%	-4.0%	17.2%	7.9%
COc1cc(Br)cc(/C=N/NC(=O)Cc2ccc(C(F)(F)F)cc2[N+](=O)[O-])c1O	u	16.4µM*	3.0%	-10.8%	-4.3%[57.1 µM]	-1.5%[57.1 µM]
Cc1ccc(-c2csc3ncnc(Sc4nnnn4C4CC4)c23)cc1	x	x	x	x	-3.8%	-4.5%
Cc1snnc1C(=O)NC(=S)Nc1ccccc1	3.7%	3.6%	0.5%	4.5%	15.8µM*	-1.2%
CCOc1cc(-c2nc(-c3ccccc3)c(-c3cc([N+](=O)[O-])ccc3C)[nH]2)ccc1O	u	u	14.1µM*	0.7%	7.6%	1.0%
Cc1ccc(SC(C)C(=O)Nc2cccnc2)cc1 (stereo unspecified)	-2.7%	11.9%	0.7%	3.6%	4.7%[57.1 µM]	13.5%[57.1 µM]
COc1ccc2c(c1)C/C(=C\c1ccc(N(C)C)cc1)C2=O	x	x	x	x	-0.4%	-15.2%
COc1ccc2o/c(=N\O)c(C(=O)Nc3ccccc3OC)cc2c1	-5.2%	-1.4%	-2.0%	16.3%	-13.0%	-9.9%
CSc1cc2c(s1)c1cnn(Cc3ccccc3F)c(=O)c1n2C	-3.2%	-16.4%	x	x	x	x
Cc1ccc(-c2nn(-c3ccccc3)cc2C2CC(c3ccccc3)=NN2C(=O)CCC(=O)O)cc1 (stereo unspecified)	-6.7%	20.6µM*	-1.2%	-10.2%	-2.6%	-2.4%
CCOC(=O)c1c(-c2ccccc2)oc2ccc(N(C(C)=O)S(=O)(=O)c3ccc(CC)cc3)cc12	-18.2%	u	x	-16.1%	45.9%	35.1%
SMILES	A549 viability	Nrf2 block	Mito fusion yeast	IDH1 R132H inh	TrxR1 inh	TrxR1 substrate
CC(=O)Nc1ccc(N/C(=N\S(=O)(=O)c2ccccc2)c2ccccc2)cc1	-1.2%	1.8%	1.7%	0.6%	-14.0%	-12.0%
Cc1ccc(NC(=O)CSc2nnc(C)n3c2cc2sccc23)c(C)c1	9.1%	-27.3%	x	0.0%	11.6%	-4.7%
O=C(COC(=O)c1ccc([N+](=O)[O-])o1)Nc1cccc2ccccc12	-4.3%	-0.5%	14.2%	3.0%	20µM*	-1.0%
Cn1c2cc(CO)sc2c2cnn(Cc3ccccc3F)c(=O)c21	15.7%	17.0%	x	x	x	x
COCCNC(=O)c1cc2cc3ccc(OC)cc3nc2o1	-0.5%	2.6%	-1.4%	14.6%	70.8µM*	868.3%
Cc1ccc(CS(=O)(=O)c2ncc(Cl)c(C(=O)Nc3nc4ccc(F)cc4s3)n2)cc1	u	u	x	-9.9%	u	-3.4%
CCOc1ccc(S(=O)(=O)NCc2nc3cccnc3n2Cc2ccccc2OC)cc1	-13.9%	x	x	10.1%	21.6%[57.1 µM]	0.6%[57.1 µM]
CCc1ccc2oc(C(=O)NCc3ccccc3)cc(=O)c2c1	0.0%	8.9%	x	0.0%	7.8%	2.0%
CCC(=O)Nc1cccc(C(=O)/C=C/c2ccc(F)cc2)c1	u	23.1µM*	u	9.9%	-17.8%	-7.9%
COc1cccc(C(C(=O)NC2CCCCC2)N(C(=O)c2ccco2)c2ccc(-n3cnnn3)c(C)c2)c1 (stereo unspecified)	-8.8%	-0.3%	-1.4%	-0.9%	-5.6%	1.4%
O=C(CSc1ccc(-c2ccco2)nn1)NCc1ccc(F)cc1	3.8%	1.3%	2.7%	1.3%	50.1µM*	7.2%
CCOc1ccc(NC(=O)C2CCCN(c3nn4cc(-c5ccc(OC)cc5)nc4s3)C2)cc1 (stereo unspecified)	-0.6%	7.31µM*	x	11.5%	-1.0%	-8.3%
Cc1ccc(NC2=CC(=O)C(=O)c3ccccc32)cc1	u	-124.3%	0.3%	11.8%	-1.2%[57.1 µM]	0.7%[57.1 µM]
O=C1c2[nH]nc(-c3ccccc3O)c2C(c2ccccc2)N1Cc1ccco1 (stereo unspecified)	-9.2%	6.4%	-3.7%	-0.3%	7.2%[57.1 µM]	-2.1%[57.1 µM]
O=S1(=O)N=C(Oc2ccccc2F)c2ccccc21	1.3%	u	x	x	x	x
CC(=O)c1sc2nc(-c3ccco3)ccc2c1N	9.0%	u	3.3%	7.2%	10µM*	-1.1%
Cc1cc(OCC(=O)Nc2ccncc2)cc(C)c1Cl	0.9%	13µM*	6.3%	11.3%	24.4%	8.0%
COc1ccc(-c2csc(NC(=O)Cc3ccccc3F)n2)cc1OC	u	20.6µM*	25.9%	15.1%	36.7%[57.1 µM]	-17.1%[57.1 µM]
CCOc1ccc(S(=O)(=O)NCc2cccnc2)cc1NC(=O)c1ccccc1F	-15.0%	-3.7%	-5.6%	3.9%	27.2%[57.1 µM]	16.4%[57.1 µM]
COc1ccc(CNC(=O)COC(=O)/C=C/c2ccco2)cc1	2.6%	0.4%	-11.6%	-14.2%	28.2µM*	-3.6%
